For 3 compounds, outcome and AC50 results are on record in PubChem BioAssay (EPA / NIEHS).

Read-out in assay [1]: Thrombomodulin, THBD (gene 7056)
In words: BSK_CASM3C_Thrombomodulin: BioMAP Diversity Plus: CASM3C Assay for Thrombomodulin Biomarker Activity (AID 2283051).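 Also: thrombomodulin protein level measured by ELISA 24 h after dosing.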 Conditions: primary human coronary artery smooth muscle cells; actives raise or lower the signal.

Read-out in assay [2]: Tissue Factor, F3 (gene 2152)
The experiment in a line: BSK_CASM3C_TissueFactor: BioMAP Diversity Plus: CASM3C Assay for Tissue Factor Biomarker Activity (AID 2283052).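 Also: cell surface tissue factor protein level read by ELISA.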 Conditions: primary human coronary artery smooth muscle cells; actives raise or lower the signal.

Read-out in assay [3]: Interferon-gamma inducible Protein 10 (IP10), CXCL10 (gene 3627)
The experiment in a line: BSK_hDFCGF_IP10: BioMAP Diversity Plus: hDFCGF Assay for Interferon-gamma inducible Protein 10 (IP10) Biomarker Activity (AID 2283053). Conditions: primary human foreskin fibroblasts; actives raise or lower the signal. In a few lines: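 Primary human foreskin fibroblasts exposed to chemicals for 24 h. IP-10 measured by ELISA; changes fitted bidirectionally against DMSO baseline.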

Read-out in assay [4]: Urokinase-type plasminogen activator receptor (uPAR), PLAUR (gene 5329)
The experiment in a line: BSK_CASM3C_uPAR: BioMAP Diversity Plus: CASM3C Assay for Urokinase-type plasminogen activator receptor (uPAR) Biomarker Activity (AID 2283054).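 Also: cell-surface uPAR protein level quantified by ELISA.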 Conditions: primary human coronary artery smooth muscle cells; actives raise or lower the signal.

Read-out in assay [5]: Vascular cell adhesion molecule 1 (VCAM1), VCAM1 (gene 7412)
In words: BSK_CASM3C_VCAM1: BioMAP Diversity Plus: CASM3C Assay for Vascular cell adhesion molecule 1 (VCAM1) Biomarker Activity (AID 2283055).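 Also: VCAM-1 protein level quantified by ELISA on the cells.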 The conditions noted are these: primary human coronary artery smooth muscle cells; actives raise or lower the signal.

Read-out in assay [6]: Collagen III, COL3A1 (gene 1281)
In words: BSK_hDFCGF_CollagenIII: BioMAP Diversity Plus: hDFCGF Assay for Collagen III Biomarker Activity (AID 2283056). The conditions noted are these: primary human foreskin fibroblasts; actives raise or lower the signal. Put shortly:
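hDFCGF primary human dermal fibroblasts; 24 h chemical exposure; collagen III by ELISA; bidirectional curve fit vs DMSO baseline (gain or loss of signal).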

Read-out in assay [7]: Epidermal growth factor receptor (EGFR), EGFR (gene 1956)
The experiment in a line: BSK_hDFCGF_EGFR: BioMAP Diversity Plus: hDFCGF Assay for Epidermal growth factor receptor (EGFR) Biomarker Activity (AID 2283057). The conditions noted are these: primary human foreskin fibroblasts; actives raise or lower the signal. Put shortly: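 Primary human foreskin fibroblasts (hDFCGF system), sampled 24 h after dosing; EGFR quantified by ELISA. Bidirectional fit relative to DMSO baseline; SRB total-protein staining in parallel cultures for cytotoxicity.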

Read-out in assay [8]: Interleukin-8 (IL8), CXCL8 (gene 3576)
The experiment in a line: BSK_hDFCGF_IL8: BioMAP Diversity Plus: hDFCGF Assay for Interleukin-8 (IL8) Biomarker Activity (AID 2283058). The conditions noted are these: primary human foreskin fibroblasts; actives raise or lower the signal. Put shortly:
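ELISA read-out of IL-8 from primary human foreskin fibroblast cultures taken 24 h after dosing; values are bidirectional fits relative to DMSO vehicle.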

A short description of assay [9]: BSK_hDFCGF_Proliferation: Cell Proliferation Assessment in the BioMAP Diversity Plus: hDFCGF Assay (AID 2283059).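 Also: curves fitted for both rise and fall of signal versus DMSO baseline.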 The conditions noted are these: primary human foreskin fibroblasts. In a few lines: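 This proliferation readout used SRB total-protein staining of human foreskin fibroblasts […], normalized to DMSO with bidirectional curve fitting.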

Read-out in assay [10]: Macrophage colony-stimulating factor (MCSF), CSF1 (gene 1435)
In words: BSK_hDFCGF_MCSF: BioMAP Diversity Plus: hDFCGF Assay for Macrophage colony-stimulating factor (MCSF) Biomarker Activity (AID 2283060). Conditions: primary human foreskin fibroblasts; actives raise or lower the signal. Put shortly: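 ELISA read-out of M-CSF in human dermal foreskin fibroblast cultures, 24 h after chemical dosing; gain or loss of signal fitted bidirectionally relative to DMSO baseline.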

A short description of assay [11]: BSK_hDFCGF_SRB: Viability Assessment in the BioMAP Diversity Plus: hDFCGF Assay (AID 2283061).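 Also: cells exposed to compound for 24 h before the read.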 Conditions: primary human foreskin fibroblasts. Put shortly: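 Primary human foreskin fibroblasts; 24 h post-dose; fixed 10% TCA, stained 0.1% SRB, A560 read; total protein as overt cytotoxicity measure; curves fit bidirectionally vs DMSO control.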
Read-out in assay [12]: TIMP metallopeptidase inhibitor 1 (TIMP1), TIMP1 (gene 7076)
The experiment in a line: BSK_hDFCGF_TIMP1: BioMAP Diversity Plus: hDFCGF Assay for TIMP metallopeptidase inhibitor 1 (TIMP1) Biomarker Activity (AID 2283062). Conditions: primary human foreskin fibroblasts; actives raise or lower the signal. In a few lines:
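ELISA readout of TIMP-1 from human dermal foreskin fibroblast cultures 24 h post-dosing. Curves were fitted in both directions against DMSO baseline, with SRB total-protein staining in parallel cultures as a cytotoxicity check.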

Read-out in assay [13]: Monokine induced gamma interferon (MIG), CXCL9 (gene 4283)
The experiment in a line: BSK_hDFCGF_MIG: BioMAP Diversity Plus: hDFCGF Assay for Monokine induced gamma interferon (MIG) Biomarker Activity (AID 2283063). The conditions noted are these: primary human foreskin fibroblasts; actives raise or lower the signal. In a few lines:
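Fibroblasts (human foreskin, primary) dosed, 24 h, MIG by ELISA; fit bidirectional vs DMSO.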

Read-out in assay [14]: Matrix Metallopeptidase 1 (MMP1), MMP1 (gene 4312)
The experiment in a line: BSK_hDFCGF_MMP1: BioMAP Diversity Plus: hDFCGF Assay for Matrix Metallopeptidase 1 (MMP1) Biomarker Activity (AID 2283064). Conditions: primary human foreskin fibroblasts; actives raise or lower the signal. In a few lines:
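Primary human foreskin fibroblasts in the hDFCGF system were dosed with test chemical, and MMP1 was measured by ELISA 24 h later. Values come from bidirectional curve fitting against the DMSO baseline.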

Read-out in assay [15]: Vascular cell adhesion molecule 1 (VCAM1), VCAM1 (gene 7412)
In words: BSK_hDFCGF_VCAM1: BioMAP Diversity Plus: hDFCGF Assay for Vascular cell adhesion molecule 1 (VCAM1) Biomarker Activity (AID 2283065).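 As to AC50: VCAM-1 protein level quantified by ELISA after 24 h chemical exposure.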 The conditions noted are these: primary human foreskin fibroblasts; actives raise or lower the signal. In a few lines:
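ELISA read-out of VCAM-1 on human skin fibroblasts, 24 h post-dose; gain or loss of signal fitted bidirectionally against DMSO baseline.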

Read-out in assay [16]: Plasminogen activator inhibitor-1 (PAI1), SERPINE1 (gene 5054)
In words: BSK_hDFCGF_PAI1: BioMAP Diversity Plus: hDFCGF Assay for Plasminogen activator inhibitor-1 (PAI1) Biomarker Activity (AID 2283066). The conditions noted are these: primary human foreskin fibroblasts; actives raise or lower the signal. Put shortly: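 Human foreskin fibroblast primary cells, 24 h chemical exposure; PAI-1 measured by ELISA. Bidirectional fitting relative to DMSO; parallel cultures stained with SRB for total protein to flag overt cytotoxicity.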

Read-out in assay [17]: Intercellular Adhesion Molecule 1 (ICAM1), ICAM1 (gene 3383)
In words: BSK_KF3CT_ICAM1: BioMAP Diversity Plus: KF3CT Assay for Intercellular Adhesion Molecule 1 (ICAM1) Biomarker Activity (AID 2283067). Conditions: primary human keratinocytes with fibroblasts; actives raise or lower the signal. In a few lines: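 ELISA readout of ICAM-1; KF3CT human skin co-culture (keratinocytes + foreskin fibroblasts), 24 h post-dose; gain/loss fit vs DMSO baseline.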

Read-out in assay [18]: Interferon-gamma inducible Protein 10 (IP10), CXCL10 (gene 3627)
In words: BSK_KF3CT_IP10: BioMAP Diversity Plus: KF3CT Assay for Interferon-gamma inducible Protein 10 (IP10) Biomarker Activity (AID 2283068). Conditions: primary human keratinocytes with fibroblasts; actives raise or lower the signal. In a few lines:
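Signal is secreted/surface IP-10 by ELISA in a human primary skin co-culture of keratinocytes and foreskin fibroblasts, taken 24 h post-dosing; DMSO served as negative control.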

A short description of assay [19]: BSK_KF3CT_SRB: Viability Assessment in the BioMAP Diversity Plus: KF3CT Assay (AID 2283069).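 Also: total protein by sulforhodamine B staining as a cytotoxicity measure; read 24 h after compound addition.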 Conditions: primary human keratinocytes with fibroblasts. In a few lines: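 Human primary keratinocyte plus foreskin fibroblast co-culture exposed to chemicals for 24 h. Total protein measured by 0.1% sulforhodamine B staining after 10% TCA fixation, read at 560 nm; bidirectional fitting versus DMSO baseline.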

Read-out in assay [20]: Interleukin-1 alpha (IL1a), IL1A (gene 3552)
The experiment in a line: BSK_KF3CT_IL1a: BioMAP Diversity Plus: KF3CT Assay for Interleukin-1 alpha (IL1a) Biomarker Activity (AID 2283070). Conditions: primary human keratinocytes with fibroblasts; actives raise or lower the signal. Put shortly:
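Human keratinocyte plus foreskin fibroblast primary co-culture, sampled 24 h after chemical dosing. IL-1a measured by ELISA; responses fitted bidirectionally against DMSO baseline (negative control), so gain or loss of signal both count.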

Calls of active or inactive are those of the source. The calls were made as follows: active = hit-call score of the fitted dose curve at least 0.9, where 1 is the maximum; inactive = score below 0.9.

Take `Cc1cc(C)nc(NC(=O)NS(=O)(=O)c2ccccc2C(=O)OC2COC2)n1`: the outcome in assay [1], in assay [2], in assay [3], in [4], in assay [5] and in [6] was inactive. Besides, the outcome in [7], in [8], in assay [9], in assay [10], in assay [11] and in assay [12] was inactive. Also, the result in assay [13], in assay [14], in [15], in assay [16], in [17] and in assay [18] was inactive. Besides, the outcome in [19] and in assay [20] was inactive.

The term AC50 denotes the concentration giving half of the maximal activity seen. Take `CCCN(CCOc1c(Cl)cc(Cl)cc1Cl)C(=O)n1ccnc1`: the AC50 in [1] is 3.97 µM (active); in assay [3], 30.7 µM (active); in [6], 31.1 µM (active); in [9] it was 21 µM (active); in [10] it was 23.8 µM (active); in assay [11], 16 µM (active). Besides, the AC50 in [16] was 23.9 µM (active). Besides, the result in assay [2], in [4], in assay [5], in [7], in assay [8] and in assay [12] was inactive. For the same compound, the result in [13], in assay [14], in assay [15], in assay [17], in [18] and in assay [19] was inactive. Further, in [20], the result was inactive.

In the case of `CCOCN(C(=O)CCl)c1c(C)cccc1CC`, the AC50 is 16.8 µM (active) in [1]; 20 µM (active) in assay [3]; 20 µM (active) in assay [5]; 8.23 µM (active) in [6]; 14.5 µM (active) in assay [9]; 9.55 µM (active) in assay [10]. The AC50 is 22.8 µM (active) in assay [13]; 5.13 µM (active) in [14]; 3.54 µM (active) in assay [15]; 21.8 µM (active) in assay [16]; 23.6 µM (active) in assay [18]. In addition, the outcome in assay [2], in assay [4], in assay [7], in assay [8], in assay [11] and in [12] was inactive. For the same compound, the result in assay [17], in [19] and in assay [20] was inactive.
